Only some compounds are listed: those with a hit (about 7.8% of all), similar ones and a draw of the others.
Lassa entry inh: inhibitors of Lassa virus binding or cell entry; Lassa virus pseudotype entry inhibition, cell reporter; Potency, µM (highest dose often 37.9 µM), without a hit: at the top dose activity change, negative = inhibition, most hits filed as inhibitors; 1.2% of 300,000 active; AID 540256; calls by dose curve; tested in HEK293 cells; note: potency is the fitted concentration of half-maximal effect; nearly all actives have a fitted effect of over 50% in size
VACV mCherry inh: inhibitors of vaccinia virus infection (mCherry reporter signal); Vaccinia virus mCherry reporter infection, fluorescence; Potency, µM (titrated, usually from 36.5 µM), for the others: at the highest dose activity change, negative = inhibition, hits mostly inhibitors; 0.63% of 310,000 active; AID 720579; calls by dose curve; tested in A549 cells; note: potency is the fitted concentration of half-maximal effect; nearly all actives have a fitted effect of over 35% in size
Marburg entry inh: blocks Marburg virus binding to or entry into cells; Marburg virus pseudotyped entry inhibition, cell reporter; Potency, µM (titrated, usually from 37.8 µM), for the others: at the highest dose activity change, negative = inhibition, most hits filed as inhibitors; 1.8% of 300,000 active; AID 540276; calls by dose curve; tested in HEK293 cells; note: potency is the fitted concentration of half-maximal effect
HCMV inh: blocks human cytomegalovirus replication; 4.5% of 410,000 active; AID 1259415; activity change, negative = inhibition, % at 57.5 µM; HFF cells, HCMV-luciferase reporter, 72 h; active compounds read low; in the data active = activity change below about -60%; inconclusive = no clear call, values can overlap the other calls; inactive = above about -39%
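Inhibition of viral replication was scored as loss of reporter luminescence in HFFs infected with HCMV-luciferase (MOI 1 PFU/cell) for 72 h; compounds tested at 2 doses, normalized to buffer and Salinomycin controls.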
VACV Venus inh: vaccinia inhibition (Venus reporter) | Potency, µM (highest dose often 36.5 µM), without a hit: at the highest dose activity change, negative = inhibition, most hits filed as inhibitors | 0.46% of 330,000 active | Vaccinia virus Venus reporter expression, fluorescence | AID 720580; calls by dose curve; tested in A549 cells; note: potency is the fitted concentration of half-maximal effect; nearly all actives have a fitted effect of over 30% in size
HCV inhibitor: HCV inhibition | Huh7.5.1 HCVcc-Cre infection, luciferase reporter, 44 h | Potency, µM (top dose mostly 41.8 µM), inactives show top-dose activity change, negative = inhibition, actives largely listed as inhibitors | 3.4% of 340,000 active | AID 651820; active = well fitted inhibition curve with a large enough effect; inconclusive = small, poorly fitted or top-dose-only effect, or another doubt; inactive = no such curve, though single readings can be large or run the other way; note: potency is the fitted concentration of half-maximal effect
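Compounds are dispensed onto cells plated 4 h earlier at 1,000 per well, with HCVcc-Cre virus (about 0.5 moi) added next. Following 44 h of culture, luminescent signal is measured for 15 sec after 15 min with substrate at room temperature.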
The depositor's hits bear a star; i = inactive; ? = inconclusive; . = no result given; [ ] = remark or other dose. % is set by controls: 0 for no effect and ±100 for the full control effect.

SMILES	Lassa entry inh	VACV mCherry inh	Marburg entry inh	HCMV inh	VACV Venus inh	HCV inhibitor
C=CCN1CC[C@]23c4c5ccc(O)c4OC2C(=O)CC[C@@]3(O)[C@H]1C5 (stereo partly specified)	.	.	.	50	.	.
COC(=O)[C@@H]1CCCN1Cc1ccc2c(c1)CN(Cc1coc3ccccc3c1=O)CCO2	.	-4%	.	.	14%	.
Cc1ccc(NC(=O)C2CCCN(S(=O)(=O)c3ccc4[nH]c(=O)ccc4c3)C2)cc1Cl (stereo unspecified)	-5%[46.1 µM]	-13%	.	39	-11%	.
CC(C)(C)S(=O)(=O)/C(C#N)=N/Nc1ccc(Cl)cc1	?	-14%	-16%[46.1 µM]	-82*	?	?
CC1=C(c2ccc(C)c(C)c2)S(=O)(=O)N=C1N1CCC(C(=O)NC(C)c2ccccc2)CC1 (stereo unspecified)	-19%[46.1 µM]	-17%	.	-7	-22%	.
Cn1c(=O)c2c(nc(SCCN3CCCCC3)n2Cc2ccc(Cl)cc2)n(C)c1=O	?	?	?	-95*	-20%	35µM*
CCN(CC)S(=O)(=O)c1cc(NC(=O)C(=O)c2c(-c3ccccc3)cc3ccccn23)ccc1C	?	.	?	-97*	.	13µM*
COc1ccc(C(=O)Nc2ccc(OCc3ccccc3)cc2)cc1[N+](=O)[O-]	-9%	.	?	10	.	?
COc1ccc(CNC(=O)C(C)N(Cc2ccccc2OC)C(=O)c2snc(C(N)=O)c2N)cc1 (stereo unspecified)	.	-9%	-15%[46.1 µM]	-7	3%	10µM*
CCOc1cccc(CN(C)CC2CCCN(CCc3ccc(Cl)cc3)C2)c1O (stereo unspecified)	.	.	.	-12	.	5µM*
CC1(Cc2ccc3c(c2)OCO3)C(=O)Nc2c(Cl)ccc(Cl)c21 (stereo unspecified)	.	-8%	.	-68*	-12%	.
Cc1ccc(/C=N/Nc2cc(C)nc(N3CCOCC3)n2)cc1	14%	i	?	-7	-14%	-30%
CCOC(=O)C1CCC(CN(Cc2ccc(Cl)cc2)S(=O)(=O)c2cccc(Cl)c2C)CC1 (stereo unspecified)	19%[46.1 µM]	9%	.	5	10%	.
COc1cc2c(cc1OC)C(c1cc(Br)ccc1F)N(C(=O)CCl)CC2 (stereo unspecified)	.	?	-4%	-93*	?	?
CCN(C(=O)Cn1c(=O)n(Cc2ccccc2)c(=O)c2c1c1cc(OC)ccc1n2C)c1ccccc1	7%[46.1 µM]	10%	.	16	2%	.
COc1ccc(C2C3C(=O)N(Cc4ccccc4)C(=O)C3ON2c2ccccc2)c(OC)c1OC (stereo unspecified)	5.6µM*	.	?	5	-28%	?
CCCCc1c(-c2ccccc2F)ncn1CCc1ccccc1OC	.	-8%	.	?	1%	.
CCOc1ccc(NC(=O)C(C)Oc2ccccc2C(=O)Nc2ccc(C)c(Cl)c2)cc1 (stereo unspecified)	-7%	.	-24%	88	.	11µM*
COc1ccc(-c2nc3ccc(NC(C)=O)cc3c(=O)n2Cc2cccc(Cl)c2)cc1COc1ccc(NC(C)=O)cc1	.	-5%	.	.	-14%	.
Cc1c(-c2nnc(SCC(=O)Nc3ccc(Cl)cc3)o2)nnn1-c1ccc(F)cc1	28%[46.1 µM]	7%	.	39	-2%	.
CCc1nnc(NC(=O)CSc2nc3c([nH]c4ccccc43)c(=O)n2-c2ccc(F)cc2)s1	-1%[46.1 µM]	-16%	.	-8	-2%	.
CC(Oc1ccccc1)C(=O)Nc1ccc(C(=O)OCc2cc(=O)n3ccsc3n2)cc1 (stereo unspecified)	?	-8%	.	6	-3%	.
CCc1ccc(NC(=O)N(Cc2c[nH]c3ccccc23)C2CCCCC2)cc1	?	-14%	-28%[46.1 µM]	36	-5%	.
CC(C)=CCc1c2c(c3occ(-c4ccc(O)c(O)c4)c(=O)c3c1O)C=CC(C)(C)O2	16µM*	10µM*	?	-29	11µM*	?
COc1ccc2c(c1)CCCC1(CCCO2)CCCO1 (stereo unspecified)	.	.	.	8	.	.
SMILES	Lassa entry inh	VACV mCherry inh	Marburg entry inh	HCMV inh	VACV Venus inh	HCV inhibitor
COc1ccc(OC)c(CNC(=O)c2cc(=O)[nH]c3ccc(S(=O)(=O)N4CCCCC4C)cc23)c1 (stereo unspecified)	?	-13%	.	-28	-9%	.
CCCNC(=O)c1ccccc1NC(=O)c1ccc2c(c1)NC(=O)C(C)S2 (stereo unspecified)	.	.	.	15	.	4.5µM*
COc1ccc(Br)cc1CC1C(=O)Nc2ccccc21 (stereo unspecified)	-2%[46.1 µM]	-26%	?	-74*	?	.
COc1ccc(S(=O)(=O)Nc2ccc3oc4c(c3c2)C(=O)CC(C)(C)C4)cc1	?	-10%	10%[46.1 µM]	-10	5%	.
COc1ccc(C)cc1S(=O)(=O)NCCC1=CCCCC1	2%	.	20%	31	.	35µM*
CC(NS(=O)(=O)c1ccccc1)C(=O)NCc1ccco1 (stereo unspecified)	0%	-16%	16%	11	3%	-1%
COc1ccc(S(=O)(=O)NCCc2sc(-c3cccc(C)c3)nc2C)cc1	-18%[46.1 µM]	-1%	.	-6	0%	.
COCCNC(=O)CSc1c2c(nc3cc(Cl)ccc13)CCCC2	?	10%	?	5	-2%	.
CCOc1ccc(-n2c(-c3ccc(Br)cc3)cc3c2CC(C)(C)CC3=O)cc1	?	-9%	-2%[46.1 µM]	-21	-6%	.
CC(=O)C1=C(C)N(Cc2ccccc2)C(=O)NC1c1ccco1 (stereo unspecified)	?	.	2%[14.2 µM]	.	.	.
CC(C)CCn1c(=O)c2sccc2n2c(CCCC(=O)NC3CCC(C)CC3)nnc12 (stereo unspecified)	14%[46.1 µM]	-14%	.	-21	-5%	.
CC(C)(C)c1ccc(CC(=O)N2CCC2(C)C(=O)NCc2cccc3ccccc23)cc1 (stereo unspecified)	.	-7%	.	-24	?	.
Cc1cc(C)nc(NC(N)=NC(C)c2ccccc2)n1 (stereo unspecified)	1%	?	?	-17	?	1%
Cc1ccc(-c2nn(-c3ccccc3)cc2CNCc2ccccc2)cc1	?	?	?	-38	?	11µM*
O=C(NCCc1cccs1)C1CC(c2cccc(F)c2)=NO1 (stereo unspecified)	.	i	.	-12	-19%	3.5µM*
COCCN(Cc1cc2cc(C)ccc2[nH]c1=O)S(=O)(=O)c1ccc(Cl)cc1	.	i[7.34 µM]	.	-92*	0%[7.34 µM]	?
COc1ccc(Nc2nc(N3CCCC3)nc3ccccc23)c(OC)c1	16µM*	?	?	?	11µM*	3.2µM*
COc1ccc(COC(=O)C2=C(C)NC(=O)NC2c2ccc(F)cc2)cc1 (stereo unspecified)	?	-3%	?	-75*	-22%	?
CN(C)Cc1csc(NC(=O)Nc2ccccc2-c2ccccc2)n1	.	4%	.	-10	-21%	.
CCCCNC(=O)C1CCC(CNc2nc(=S)[nH]c3ccccc23)CC1 (stereo unspecified)	-19%	i	-23%	30	-5%	0%
Cc1ccc(-n2nc3c(=O)n(CCCC(=O)NCc4cccc(Cl)c4)nc(C)c3c2C)cc1	.	.	.	28	.	22µM*
COc1cc(-c2cc(C)c3cccc(OC)c3n2)cc2c1OCCN(C(=O)CCn1ccc(C)n1)C2	.	-29%	.	.	-9%	.
COc1cccc(N2CCN(C(=O)CC(C)(C)CC3=NS(=O)(=O)c4ccccc4N3)CC2)c1	?	-8%	-17%[46.1 µM]	-72*	-15%	11µM*
